Experimental data from ChEMBL document CHEMBL1157539, “Thousands of chemical starting points for antimalarial lead identification” (Nature, 2010).

test system: HepG2; assay: GSK_TCMDC: Percent inhibition of human HepG2 cell line. Test compounds present at 10uM.; assay type: functional

Structure (SMILES) | Inhibition [%]
CCN(Cc1ccccc1)CC(O)c1ccc(Cl)c(Cl)c1.Cl (stereo not drawn) | 2
CCOC(C(=O)OCC1CCCN1C)(c1ccccc1)c1ccccc1 (stereo not drawn) | 13
C=CCOc1ccccc1CNCC(O)c1cccc(C(F)(F)F)c1 (stereo not drawn) | 10
CC(Cc1ccc(OCc2ccccc2)c(Cl)c1)NCC(O)c1cccc(C(F)(F)F)c1 (stereo not drawn) | 0
O=C(/C=C/c1ccc(Cl)c(Cl)c1)NCc1ccc(CN2CCC(c3c[nH]c4ccccc34)CC2)cc1 | 59
O=C(NC1CCC(CN2CCC(c3c[nH]c4ccccc34)CC2)CC1)c1ccc(-c2cc(C(F)(F)F)ccc2Cl)o1 (stereo not drawn) | 5
CC[C@H]1CN2CC[C@H]1C[C@@H]2[C@@H](O)c1ccnc2ccccc12 | 10
COC(=O)c1ccc(C[C@@H](C)NC[C@H](O)c2cccc(C(F)(F)F)c2)cc1.Cl | 1
CC[C@H]1CN2CC[C@H]1C[C@H]2[C@H](O)c1cc(-c2ccc(Cl)c(Cl)c2)nc2ccc(OC)cc12.Cl | 17
O=C(/C=C/c1ccc(Cl)c(Cl)c1)N1CCC2CC(N3CCC(c4c[nH]c5ccccc45)CC3)CCC2C1 (stereo not drawn) | 31
CC(C)(C)c1ccc(Cn2nc(C(=O)N3CCN(C(=O)C4CCCO4)CC3)c3ccccc32)cc1 (stereo not drawn) | 0
CC[C@H]1CN2CC[C@H]1C[C@H]2[C@H](O)c1cc(-c2cccc(Cl)c2)nc2ccc(OC)cc12.Cl | 16
Br.COC(=O)C(C)(C)c1ccc(CC(C)NCC(O)c2cccc(C(F)(F)F)c2)cc1 (stereo not drawn) | 6
